The structures appear in SMILES notation. Results filed as inconclusive are left out. A call without a number means that no potency is given here. The source made the active and inactive calls. Calls come from the whole dose curve; as a rule, active = well fitted inhibition curve with a large enough effect; inconclusive = small, poorly fitted or top-dose-only effect, or effect the other way; inactive = no such curve, though single readings can be large or run the other way.
Potency is the fitted concentration of half-maximal effect.

The nature of this experiment: DHR3 selectivity assay for inhibitors of ROR gamma transcriptional activity. Particulars: Drosophila S2 Gal4-DHR3 UAS-luciferase, 20 h; series mostly up to 92.2 µM. The text has this: NIH Molecular Libraries Probe Production Network [MLPCN] NIH Chemical Genomics Center [NCGC] MLPCN Grant: R03 DA026211-01 Assay Provider: Dan Littman, New York University Assay Overview: The retinoic acid-related orphan receptor (ROR) gamma is a transcription factor that has a central role in the differentiation of Th17 cells, a subset of T helper cells that secrete the inflammatory cytokines IL-17A, IL-17F, and IL-22. Th17 cells have been implicated in graft versus host disease, autoimmune disease and asthma. RORgamma is induced in naive T helper cells in the presence of TGF-beta combined with IL-6, IL-21, or IL-23, and thereafter directs the expression of the Th17 lineage cytokines. To identify […] inhibitors, a Drosophila Schneider cell line was stably transfected with two vectors: a gene expressing a fusion of the Gal4 DNA binding domain and the transactivation domain of the Drosophila Hormone Receptor 3 (DHR3), under the control of the metallothionine promoter and a Photinus luciferase reporter regulated by the Gal4 binding site enhancer, UAS. […] Small molecule inhibitors that inhibit components common to the RORgamma and DHR3 assays, such as proteins that interact with general nuclear hormone receptors, will be active in both assays and thus scored as nonselective.
Assay Protocol Summary: For screening, 600 cells in 4 uL/well were dispensed into white solid 1536-well plates (Grenier) using a solenoid-based dispenser. Following transfer of 23 nL compound or DMSO vehicle by a pin tool, the plates were incubated 1 hr at ambient temperature, and 1 uL/well copper sulfate (700 uM final concentration) was added. The plates were centrifuged 15 s at 1000 RPM and incubated 20 hr at ambient temperature. After addition of 1.5 uL Photinus luciferase detection reagent, the plates were incubated 10 min at ambient temperature and then read by an ViewLux (Perkin Elmer) to detect luminescence.
Consider `Cc1cc(C)c2[nH]c(C(=O)Nc3ccc4c(c3)OCO4)cc2c1`, for which the Potency was 0.204 µM (active).

As to `COC(=O)Cn1c(CN2CCc3ccccc3C2)nc2c1c(=O)n(C)c(=O)n2C`, the Potency is 8.12 µM (active).

In the case of `COc1cc(O)c(C(CC(=O)N2CCCC(C)(C)C2)c2ccc3c(c2)OCO3)c(OC)c1` (configuration not stated), the Potency entry was “inactive”.

Take `COc1cc(O)c(C(CC(=O)N2CCC(C)CC2)c2ccc3c(c2)OCO3)c(OC)c1` (configuration not stated): the Potency entry is “inactive”.

Take `COc1cc(O)c(C(CC(=O)N2CCCC(CN3CCCCC3)C2)c2ccc3c(c2)OCO3)c(OC)c1` (configuration not stated): the Potency result was “inactive”.

Consider `CC1CCCN(C(=O)CC(c2ccc3c(c2)OCO3)c2cc(C(C)C)ccc2O)C1` (configuration not stated), for which the Potency result was “inactive”.

As for `COc1ccc(C(=O)/C=C/c2ccc(OC)cc2OC)c(O)c1`, the Potency was 0.645 µM (active).

With `COc1cc(O)c(C(CC(=O)N2CCCC(C)C2)c2ccc3c(c2)OCO3)c(OC)c1` (configuration not stated), the Potency result was “inactive”.

For `CCC1CCCN(C(=O)CC(c2ccc3c(c2)OCO3)c2c(O)cc(OC)cc2OC)C1` (configuration not stated), the Potency entry was “inactive”.

As for `COc1cc(O)c(C(CC(=O)N2CCCC(C)C2)c2ccc3ccccc3c2)c(OC)c1` (configuration not stated), the Potency entry is “inactive”.

Turning to `COc1ccc(C(CC(=O)N2CCCC(C)C2)c2ccc3c(c2)OCO3)c(O)c1` (configuration not stated), the Potency result is “inactive”.

`COCC1CCCCN1C(=O)c1cc(COc2ccc3ncccc3c2)on1` (configuration not stated): the Potency is 9.11 µM (active).

Turning to `CCOC(=O)Cn1c(CN2CCc3ccccc3C2)nc2c1c(=O)n(C)c(=O)n2C`, the Potency was 6.45 µM (active).

For `CC(C)(C)c1ccc(-c2noc(CCC(=O)Nc3cccnc3)n2)cc1`, the Potency was 0.0512 µM (active).

For the molecule `CCOc1ncccc1C(=O)OCC(=O)Nc1ccc(-c2nc3ccc(C)cc3s2)cc1`, the Potency is 0.363 µM (active).

Turning to `COc1cc(O)c(C(CC(=O)N2CCc3ccccc32)c2ccc3c(c2)OCO3)c(OC)c1` (configuration not stated), the Potency entry is “inactive”.

Turning to `Cc1ccc(C)c(C(CC(=O)N2CCCC(C)C2)c2ccc3c(c2)OCO3)c1O` (configuration not stated), the Potency entry is “inactive”.

As to `COc1cc(O)c(C(CC(=O)N2CCCC(C)C2)c2ccccc2C)c(OC)c1` (configuration not stated), the Potency result is “inactive”.

In the case of `COc1cc(O)c(C(CC(=O)N2CCCC(C)C2)c2ccccc2OC)c(OC)c1` (configuration not stated), the Potency entry is “inactive”.

Turning to `COc1ccc(-c2c[n+]3c(n2-c2ccc(C)cc2)CCCCC3)cc1`, the Potency was 8.12 µM (active).

Regarding `COc1cc(OC)c(C(CC(=O)N2CCCC(C)C2)c2ccc3c(c2)OCO3)c(OCc2ccccc2)c1` (configuration not stated), the Potency was 14.4 µM (active).

For the molecule `COc1cc(OC)c(C(CC(=O)N2CC(C)CC(C)C2)c2ccc3c(c2)OCO3)c(OCC(N)=O)c1` (configuration not stated), the Potency entry was “inactive”.
